# Source: PubChem (National Center for Advancing Translational Sciences (NCATS))
# HCMV antiviral: blocks human cytomegalovirus replication | 4.5% of 410,000 active | AID 1259415 | HFF cells, HCMV-luciferase reporter, 72 h; active compounds read low | activity change, negative = inhibition, % at 57.5 µM; in the data active means activity change below about -60%; inconclusive means no clear call, values can overlap the other calls; inactive means above about -39%
#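 Steps: HFFs plated, 16 h 37C; compounds added; HCMV-luciferase added to MOI 1 PFU/cell; 72 h 37C; OneGlo reagent, 5 min room temperature; luminescence read, normalized to controls.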
# FMDV antiviral: foot and mouth disease virus antiviral activity; 1.2% of 410,000 active; FMDV antiviral cell-based qHTS; Potency, µM (highest dose often 57.9 µM), for the others: at the top dose activity change, negative = inhibition, usual class: inhibitors; calls by dose curve; tested in HEK293T cells; further: read-out not given here; potency means the concentration at half of the fitted maximal effect; nearly all actives have a fitted effect of over 45% in size
# VACV mCherry inh: inhibitors of vaccinia virus infection (mCherry reporter signal); Potency, µM (top dose mostly 36.5 µM), for the others: at the highest dose activity change, negative = inhibition, actives largely listed as inhibitors; AID 720579; Vaccinia virus mCherry reporter infection, fluorescence; 0.63% of 310,000 active; calls by dose curve; tested in A549 cells; further: potency means the concentration at half of the fitted maximal effect; nearly all actives have a fitted effect of over 35% in size
# Lassa entry inh: blocks Lassa virus binding to or entry into cells | 1.2% of 300,000 active | Lassa virus pseudotype entry inhibition, cell reporter | Potency, µM (top dose mostly 37.9 µM), for inactives: top-dose activity change, negative = inhibition, actives largely listed as inhibitors | AID 540256; calls by dose curve; tested in HEK293 cells; further: potency means the concentration at half of the fitted maximal effect; nearly all actives have a fitted effect of over 50% in size
# Vaccinia Venus: inhibitors of vaccinia virus (Venus reporter). 0.46% of 330,000 active. Vaccinia virus Venus reporter expression, fluorescence. Potency, µM (highest dose often 36.5 µM), for inactives: at the top dose activity change, negative = inhibition, usual class: inhibitors; calls by dose curve; tested in A549 cells; further: potency means the concentration at half of the fitted maximal effect; nearly all actives have a fitted effect of over 30% in size
# Marburg entry inh: Marburg virus entry inhibition | Potency, µM (doses to about 37.8 µM), for the others: at the highest dose activity change, negative = inhibition, actives largely listed as inhibitors | AID 540276 | 1.8% of 300,000 active | Marburg virus pseudotyped entry inhibition, cell reporter; calls by dose curve; tested in HEK293 cells; further: potency means the concentration at half of the fitted maximal effect
# Active calls of the source: *; i = inactive; ? = inconclusive; . = no result shown; ! = a repeat was not active; [ ] = remark or other dose. The list is not random: actives were taken first. Their share in the collection is about 6.5%. On the % scale 0 is the no-effect control and ±100 the full control effect.
SMILES,HCMV antiviral,FMDV antiviral,VACV mCherry inh,Lassa entry inh,Vaccinia Venus,Marburg entry inh
Nc1nn(-c2ccccc2)c(N)c1N=Nc1ccc2c(c1)OCO2,46.1,-15.4%,?,?,?,8.91µM*
CNc1nc2cnc(Nc3cccc(C(F)(F)F)c3)cc2n1Cc1ccc(OC)c(OC)c1,20.5,.,.,.,.,.
O=c1cc(O)c2sc(Nc3ccc(Cl)c(F)c3)nc2[nH]1,-76.5*,-5.4%,?,-10.0%,7.9%,-12.4%[46.1 µM]
CCN1C(=O)N(CC)C(O)(c2ccccc2)C1(O)c1ccccc1 (configuration not stated),-61.9*,-17.2%,.,8.1%,-9.0%,25.7%
COc1cc(/C=C2\COC/C(=C\c3ccc(O)c(OC)c3)C2=O)ccc1O,-98.8*,17.8µM*,?,?,?,?
CN(c1ccc(OCC(=O)N2CCN(c3ccc(F)cc3)CC2)cc1)S(=O)(=O)c1cccs1,-38.0,-23.5%,-7.1%,?,-15.2%,8.91µM*
O=C(Nc1cc(S(=O)(=O)N2CCOCC2)ccc1N1CCOCC1)c1cc2c(s1)CCC2,?,-12.4%,-17.8%,?,0.9%,-12.7%[46.1 µM]
COc1cc(NC(=O)COc2cc(O)c3c(c2)OC(C)(C)CC3=O)cc(OC)c1OC,0.0,3.98µM*,?,.,?,.
C=CCN=C1NC(c2cccc(C(F)(F)F)c2)C(C(=O)OC)=C(C)N1CC (configuration not stated),.,.,.,.,.,12.5%[14.2 µM]
O=C(C1CC(=O)N(c2ccc3c(c2)OCCO3)C1)N1CCN(c2ccccc2)CC1 (configuration not stated),-70.2*,?,-9.4%,-12.0%,5.9%,4.0%
O=C(Nc1ccc(N2CCOCC2)c(Cl)c1)c1ccc(Cl)cc1,?,?,-8.6%,-10.5%,5.9%,2.0%
COc1cc(OC)cc(-n2c(=O)c3ccccc3n(CC(=O)NCCc3ccc(OC)c(OC)c3)c2=O)c1,-0.2,-21.3%,-9.1%,-4.2%[46.1 µM],-0.7%,-28.5%[46.1 µM]
CN(C)c1ccc(C=C(C#N)C#N)cc1,-19.8,-14.6%,i,15.8%,-15.7%,?
COc1ccc(-c2nc(-c3ccccn3)no2)cc1,-94.4*,7.94µM*,.,?,.,0.291µM*
COc1ccc(-n2cc(C(=O)Oc3cc(C)cc(C)c3)c3ccccc3c2=O)cc1,16.4,-21.8%,-21.7%,-2.2%[46.1 µM],-15.2%,.
COc1ccc(-c2cc(C(=O)N/N=C/c3cccnc3)c3ccccc3n2)cc1,?,6.5%,?,10µM*,-17.1%,?
CC(C)(C)c1ccc(C(=O)NCCOc2ccccc2)cc1,?,20µM*,-3.0%,?,-9.8%,1.58µM*
COc1ccc(/C=N/Nc2nnc(Cc3ccc(OC)c(OC)c3)c(=O)[nH]2)cc1,-68.0*,-1.1%,-5.4%,-3.4%,-6.2%,-51.7%
COc1cccc(NC(=O)NC2CCCc3ccccc32)c1 (configuration not stated),-66.8*,5.8%,i,0.6%[46.1 µM],-17.4%,?
COC(=O)C1=C(C)N(Cc2ccc(C(F)(F)F)cc2)C(=NCC2CC2)NC1c1cccc(Cl)c1 (configuration not stated),-101.5*,.,.,.,.,.
COC(=O)CCCC1=CC2=C(c3ccccc3)C(=O)C(C)(OC(=O)C3CCCC3)C(=O)C2=CN1C1CC1 (configuration not stated),-61.1*,-10.1%,-5.1%,.,-7.9%,.
O=C(O)COc1ccccc1/C=N/NC(=O)c1cc(-c2ccc(Cl)cc2)nc2ccccc12,0.0,-12.7%,?,-25.2%,-1.9%,2.5%[46.1 µM]
NC(C(=O)O)c1cccc(O)c1 (configuration not stated),.,-14.6%,-15.3%,.,-5.2%,.
Cc1c(N/N=C(\C#N)C(=O)c2ccccc2)c(=O)n(-c2ccccc2)n1C,-79.1*,-17.4%,12.6µM*,?,-26.8%,11.2µM*
Cc1cc(-c2ccc(C)c(S(=O)(=O)NCCc3ccc(S(N)(=O)=O)cc3)c2)on1,-63.9*!,34.2%,i,-5.8%[46.1 µM],-17.3%,.
CCCCCN=C(N)N/N=C/c1c[nH]c2ccc(OC)cc12,-99.7*,?,?,.,11.2µM*!,.
